# The whole screen tested about 360,000 compounds, of which about 1,400 (0.39%) were called active. The entries come from a sample that favours actives as a whole. Values without a mark were called inactive. Rule as the data show it: active = inhibition above about 5% (passing the limit was not always enough); inactive = the rest.
# Biological target: Tyrosine-protein kinase ABL1 (Homo sapiens) + Ras and Rab interactor 1 (Homo sapiens) (UniProt P00519+Q13671)
# Experiment: inhibitors of Rin1-Abl protein binding, primary screen, biochemical, TR-FRET (AID 588664)
# Details: at 7.35 µM, hits give high values
# Chain of Tyrosine-protein kinase ABL1 (Homo sapiens) + Ras and Rab interactor 1 (Homo sapiens) (P00519 whole entry, looked up): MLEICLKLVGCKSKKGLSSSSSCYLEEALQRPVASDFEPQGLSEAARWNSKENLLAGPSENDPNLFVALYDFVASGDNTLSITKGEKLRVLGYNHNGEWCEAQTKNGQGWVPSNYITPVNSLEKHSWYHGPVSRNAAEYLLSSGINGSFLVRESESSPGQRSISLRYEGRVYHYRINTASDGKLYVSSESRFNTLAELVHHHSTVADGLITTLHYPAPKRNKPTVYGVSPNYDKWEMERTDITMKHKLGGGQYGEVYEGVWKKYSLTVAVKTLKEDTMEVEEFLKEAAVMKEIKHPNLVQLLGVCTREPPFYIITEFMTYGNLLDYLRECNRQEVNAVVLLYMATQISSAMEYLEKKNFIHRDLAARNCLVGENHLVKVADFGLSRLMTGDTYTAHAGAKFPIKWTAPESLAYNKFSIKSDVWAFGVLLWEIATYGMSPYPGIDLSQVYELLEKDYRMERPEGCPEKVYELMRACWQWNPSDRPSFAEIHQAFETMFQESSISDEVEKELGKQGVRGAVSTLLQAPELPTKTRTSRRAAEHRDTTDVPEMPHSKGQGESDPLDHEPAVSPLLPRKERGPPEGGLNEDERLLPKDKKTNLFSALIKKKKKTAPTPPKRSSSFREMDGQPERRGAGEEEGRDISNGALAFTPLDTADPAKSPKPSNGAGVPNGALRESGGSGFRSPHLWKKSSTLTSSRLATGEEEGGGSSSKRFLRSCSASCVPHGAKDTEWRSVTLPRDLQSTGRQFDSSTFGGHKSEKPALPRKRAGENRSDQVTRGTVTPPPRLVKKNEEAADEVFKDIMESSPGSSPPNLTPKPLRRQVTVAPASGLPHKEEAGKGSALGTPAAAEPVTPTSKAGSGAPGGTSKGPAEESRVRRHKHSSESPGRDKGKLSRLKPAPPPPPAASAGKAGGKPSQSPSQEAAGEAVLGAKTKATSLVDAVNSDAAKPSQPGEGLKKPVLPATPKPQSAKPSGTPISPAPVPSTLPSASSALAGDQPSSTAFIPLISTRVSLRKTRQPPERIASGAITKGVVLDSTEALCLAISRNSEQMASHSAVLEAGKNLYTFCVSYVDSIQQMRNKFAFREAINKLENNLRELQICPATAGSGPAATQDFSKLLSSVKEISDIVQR
# Chain of Tyrosine-protein kinase ABL1 (Homo sapiens) + Ras and Rab interactor 1 (Homo sapiens) (Q13671 whole entry, looked up): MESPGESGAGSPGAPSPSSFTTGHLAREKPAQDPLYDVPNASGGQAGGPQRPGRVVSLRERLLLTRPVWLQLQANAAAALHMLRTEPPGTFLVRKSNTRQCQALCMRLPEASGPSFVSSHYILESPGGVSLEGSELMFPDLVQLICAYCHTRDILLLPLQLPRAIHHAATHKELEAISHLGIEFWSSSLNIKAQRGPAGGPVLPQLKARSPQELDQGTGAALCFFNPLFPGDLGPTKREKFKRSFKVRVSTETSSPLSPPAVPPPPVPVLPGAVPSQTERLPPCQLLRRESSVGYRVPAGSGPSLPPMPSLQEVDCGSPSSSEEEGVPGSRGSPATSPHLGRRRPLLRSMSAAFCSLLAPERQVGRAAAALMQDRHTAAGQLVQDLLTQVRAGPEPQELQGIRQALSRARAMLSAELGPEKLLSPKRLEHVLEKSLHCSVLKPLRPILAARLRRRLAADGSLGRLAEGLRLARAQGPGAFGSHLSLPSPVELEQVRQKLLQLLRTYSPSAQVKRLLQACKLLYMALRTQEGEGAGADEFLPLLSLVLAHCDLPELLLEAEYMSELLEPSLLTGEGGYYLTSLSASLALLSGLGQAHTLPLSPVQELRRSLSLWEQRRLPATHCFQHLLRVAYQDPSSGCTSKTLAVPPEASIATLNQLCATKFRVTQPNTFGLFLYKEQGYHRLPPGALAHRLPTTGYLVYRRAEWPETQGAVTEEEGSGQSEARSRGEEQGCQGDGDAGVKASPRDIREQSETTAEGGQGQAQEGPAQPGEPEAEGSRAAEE
row,Compound,inhibition
1,Cc1cc(NC(=O)CSCc2ccccc2C)no1,-2.34%
2,COc1cccc(COC(=O)C2CCN(S(=O)(=O)c3ccc(Cl)cc3)CC2)c1OC,3.29%
3,O=C(NNc1c2ccccc2nc2ccccc12)c1cc2ccccc2cc1O,5.94% (active)
4,Cc1cc(NC(=O)CSCC(=O)NC(C)c2ccccc2)no1 (stereo not given),9.74% (active)
5,Cn1cc(CN2CCCC(CO)C2)c(-c2ccc(Oc3ccccc3)cc2)n1 (stereo not given),1.99%
6,CC(=O)c1ccc(NC(=O)c2sc3nc4n(c(=O)c3c2C)CCCCC4)cc1,0.85%
7,CCOc1cc(C(=S)N2CCOCC2)ccc1O,-1.01%
8,Cc1c(CCC(=O)O)c(=O)oc2c(C)c(OCc3ccccc3Cl)ccc12,1.81%
9,Cc1c(CC(=O)N2CCN(C(=O)C3COc4ccccc4O3)CC2)c(=O)oc2c(O)c(O)ccc12 (stereo not given),9.84% (active)
10,COc1ccc2c(c1)c(=O)c(C(=O)c1ccc(Cl)cc1)cn2CC(=O)Nc1ccc(F)cc1,-3.04%
11,O=S1(=O)CCN(C2CCCCCCCCCCC2)CC1,1.94%
12,CN(C(=O)c1ccc(NC(=O)Cc2cccc(NC(=O)C3CCN(C(=O)c4ccccc4)CC3)c2)cc1)C1CC1,16.1% (active)
13,Cc1nn(C)c(Cl)c1CN1CCC(Oc2ccc(C(=O)N3CCCC3)cc2)CC1,-0.88%
14,CCOc1ccc(-n2c(SCC(=O)NC3CCS(=O)(=O)C3)nnc2-c2cccnc2)cc1 (stereo not given),5.73% (active)
15,CSc1ncnc2c1ncn2CC(=O)C1CCC2C3CCC4=CC(=O)CCC4(C)C3CCC12C (stereo not given),13.2% (active)
16,CCOc1c2ccc(C(=O)NCc3ccc(OC(F)(F)F)cc3)cc2nn1C,3.17%
17,CCN(CC)CCCNC(=O)c1cn(C)c2ccc(S(=O)(=O)N(C)C3CCCCC3)cc2c1=O,2.19%
18,Cc1cc(-c2ccc(C)c(S(=O)(=O)NC(C)Cc3ccco3)c2)on1 (stereo not given),4.85%
19,CCC(C)C(=O)Nc1ccccc1N1CCN(c2ccc(F)cc2)CC1 (stereo not given),1.3%
20,O=S1(=O)CC(N2CCN(c3ccccn3)CC2)CN1Cc1ccc(F)cc1 (stereo not given),1.04%

row,Compound,inhibition
1,CCc1nnc(NC(=O)C2CCN(C(=O)c3ccccc3C)CC2)s1,-1.24%
2,NC(=O)c1ccc(CN2CCC(Cc3ccccc3)CC2)cc1,1.83%
3,Cn1c(=O)cc(SCC(=O)N2CCCC2)c2cc(Cl)ccc21,-25.5%
4,CC(C)Nc1ncnc2c1ncn2[C@H]1CN(Cc2ccncc2)C[C@@H](CO)O1,3.54%
5,O=C(Nc1ccc(S(=O)(=O)Nc2ncccn2)cc1)c1cncc(Br)c1,11.3% (active)
6,Cc1ccccc1C(=O)N1CCC(C(=O)Nc2ccc(S(=O)(=O)N(C)C(C)C)cc2)CC1,14.6% (active)
7,CCCS(=O)(=O)Nc1c(C(=O)O)[nH]c2ccccc12,0.58%
8,N#Cc1ccccc1NC(=O)COc1c(Br)cc(Br)c2cccnc12,-0.22%
9,CS(=O)(=O)N1CCN(C(=O)CSc2ccccc2)CC1,2.46%
10,NC(=O)c1ccsc1NC(=O)COC(=O)Cc1n[nH]c(=O)c2ccccc12,1.63%
11,Cc1ccc(CN2CCN(Cc3ccccc3-c3ccco3)CC2CCO)o1 (stereo not given),-0.29%
12,CC12CCC(=O)C=C1CCC1C2C(O)CC2(C)C1CCC2(O)C(O)CO (stereo not given),4.13%
13,COC(=O)c1ccccc1OCC(=O)N1CCN(c2ccc(Cl)cc2)CC1,3.93%
14,COCCNC(=O)Nc1ccc2nc(-c3ccco3)c(-c3ccco3)nc2c1,8.86% (active)
15,Nc1nc2n(n1)C(c1ccco1)CC(c1ccc(Cl)c(Cl)c1)N2 (stereo not given),6.57% (active)
16,CCCCC(=O)NC(c1ccc(OC)c(OC)c1)c1ccc2cccnc2c1O (stereo not given),-0.15%
17,COCCNC(=O)CSc1nc(N)c(NC(=O)c2ccco2)c(=O)[nH]1,-1.82%
18,CCOc1ccc(NC(=O)CC2NCCNC2=O)cc1 (stereo not given),0.97%
19,O=C(CCN1C(=O)[C@H]2CC=CC[C@H]2C1=O)NCc1nc(-c2ccccc2)no1,4.64%
20,CCCn1c(N)c(C(=O)CSc2nnc3n2CCCCC3)c(=O)[nH]c1=O,6.59%

row,Compound,inhibition
1,Cc1c(C(=O)Nc2ccccc2)sc2nc3n(c(=O)c12)CCCCC3,-0.6%
2,Cc1ccc(C2CC(c3cccc(C)c3)n3nc(N)nc3N2)cc1 (stereo not given),-1.41%
3,C=CCn1c(SCC(=O)CC(=O)OCC)nc2cc(C(=O)N3CCC(C(N)=O)CC3)ccc2c1=O,-1.96%
4,C#CCOCCOCCOCCNc1nc(N2CCN(C(=O)[C@H](CCCCN)n3cc([C@@H](N)C(C)CC)nn3)CC2)nc(N2CCN(C(=O)[C@H](Cc3ccc(O)cc3)n3cc([C@@H](N)C(C)CC)nn3)CC2)n1 (stereo not given in full),5.61%
5,Cc1cccc(C)c1NC(=O)CN1CCN(c2ccc(F)cc2)CC1,2.38%
6,COc1cccc2c(O)cc(=O)n(C)c12,-0.91%
7,O=C1CC2(CCCCC2)Oc2ccc(OCC(=O)N3CCOCC3)cc21,-3.03%
8,CCOC(=O)COc1nc(C)cc(C(F)(F)F)c1C#N,0.37%
9,O=C(NC(c1ccc(Cl)cc1)c1cnccn1)C1CCN(Cc2ccc(Cl)cc2)CC1 (stereo not given),-1.67%
10,O=Nc1c(O)cc(O)c2ccccc12,12.5% (active)
11,COc1ccc(N2C(=O)C3CCCN3C2c2cc(OC)c(OC)cc2OC)cc1 (stereo not given),-1.54%
12,CCOC(=O)c1c(NC(=O)CN2C(=O)NC3(CCC(C)CC3)C2=O)sc(C)c1CC (stereo not given),0.02%
13,Cc1ccccc1-c1ccc2c(c1)O[C@@H](CN(C)Cc1ccc(C(=O)O)cc1)[C@@H](C)CN([C@H](C)CO)S2(=O)=O,1.11%
14,CCCCN(CC)CCNC(=O)c1[nH]c(C)c(C(C)=O)c1C,6.51%
15,COC(=O)c1ccc(NC(=O)CN(c2ccc(C)cc2)S(=O)(=O)c2c(C)n[nH]c2C)cc1,3.33%
16,Cc1ccc(NC(=O)OCCNC(=O)c2ccncc2)cc1,1.62%
17,C[C@@H]1CN([C@H](C)CO)S(=O)(=O)c2ccc(C#C[C@@H](C)O)cc2O[C@@H]1CN(C)Cc1ccc(-c2ccccc2)cc1,36.5% (active)
18,CCc1ccc(CNC(=O)C2CCN(c3nnc(C)c4c(C)n(-c5ccc(C)cc5)nc34)CC2)cc1,-2.17%
19,CN(C1CCS(=O)(=O)C1)S(=O)(=O)c1ccc2ccccc2c1 (stereo not given),0.18%
20,Cc1ccccc1N1CCN(C(=O)c2cccnc2)CC1,1.88%

# From PubChem BioAssay AID588664 (The Scripps Research Institute Molecular Screening Center, 2011)
